Source: PubChem BioAssay (National Center for Advancing Translational Sciences (NCATS))
Rows were chosen to be rich in hits. Some 7.6% of all compounds tested hit in one or more screens of this group.
p53 reactivation – mutant p53 re-activation in reporter cells. H1299 p53-A138V BP100-luciferase reporter, luminescence, 24 h. Potency, µM (doses to about 92.2 µM), actives largely listed as activators. actives 0.063% (n = 320,000); further: nearly all actives have a fitted effect of over 45% in size
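H1299 (p53-null), stable ts p53-A138V + BP100-Luc; 1000 cells/well, Opti-MEM/10% FBS; cpd 4 pt, 1:5; 24 h, 37 deg C, 5% CO2; detection reagent 10 min RT; luminescence.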
RORg inh – inhibitors of mouse ROR gamma transcriptional activity. Drosophila S2 Gal4-RORgamma UAS-luciferase reporter, 20 h. actives 5.4% (n = 310,000). Potency, µM (series often up to 53.6 µM), usual class: inhibitors; further: nearly all actives have a fitted effect of over 60% in size
Target sequence (P51450 whole entry, looked up, the tested form may be a part): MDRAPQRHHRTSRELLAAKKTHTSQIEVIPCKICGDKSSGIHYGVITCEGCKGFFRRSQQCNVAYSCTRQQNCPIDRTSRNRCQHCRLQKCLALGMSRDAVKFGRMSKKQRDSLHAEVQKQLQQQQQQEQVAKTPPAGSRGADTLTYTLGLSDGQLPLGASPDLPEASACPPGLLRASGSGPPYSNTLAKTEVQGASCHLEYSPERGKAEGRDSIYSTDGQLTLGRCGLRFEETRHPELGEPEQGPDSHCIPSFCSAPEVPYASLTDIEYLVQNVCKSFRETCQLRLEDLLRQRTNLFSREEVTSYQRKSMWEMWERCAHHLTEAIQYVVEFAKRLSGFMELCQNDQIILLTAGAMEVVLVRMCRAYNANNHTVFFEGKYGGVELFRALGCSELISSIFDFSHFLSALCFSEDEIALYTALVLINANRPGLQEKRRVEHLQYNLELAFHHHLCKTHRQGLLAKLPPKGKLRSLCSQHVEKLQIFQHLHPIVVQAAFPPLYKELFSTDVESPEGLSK
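A Gal4/UAS one-hybrid system in insect cells: metallothionein-promoter Gal4–ROR gamma fusion plus Photinus luciferase reporter. Copper sulfate 700 uM final, 20 hr ambient incubation, luminescent detection after 10 min with reagent.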
Giardia kill – Giardia lamblia killing; Giardia lamblia trophozoite viability; activity change, % at 7.66 µM, hits read low; actives 0.15% (n = 340,000); AID 540267; in the data active means activity change below about -80%; inconclusive means between about -30% and that limit;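 further: parasites exposed to compound for two days anaerobically before the ATP read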
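Viability, read as ATP luminescence: trophozoites at 100 cells/well, compound added, 48 hrs anaerobic at 37 deg C, then 15-30 min room-temperature development before reading.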
VP16 counter – Gal4-VP16 reporter inhibition counter-screen; Drosophila S2 Gal4-VP16 UAS-luciferase, luminescence, 20 h; Potency, µM (titrated, usually from 53.6 µM), hits mostly inhibitors; actives 3.5% (n = 310,000);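 further: Gal4-VP16 expression switched on by copper sulfate through the metallothionein promoter; nearly all actives have a fitted effect of over 50% in size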
BRCA1 expr up – activators of BRCA1 expression. MCF7-BRCA1-FFLuc reporter, luminescence, 48 h; response scale: scaled: vehicle 0%, 10 µM genistein 100%. Potency, µM (series often up to 46.1 µM), actives largely listed as activators. actives 1.1% (n = 380,000); further: nearly all actives have a fitted effect of over 80% in size
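First, MCF7-BRCA1-FFLuc cells (2000/well) attach for 2 h; next, compounds are pin-added and incubated 48 h at 37 °C; finally, luciferase reagent is added and luminescence read after 15 min.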
ELG1 repair inh – inhibitors of ELG1-dependent DNA repair in HEK293T cells; Potency, µM (doses to about 46.1 µM), most hits filed as inhibitors; HEK293T ELG1-luciferase reporter, luminescence, 16 h; DNA damage induced by 5-fluorouridine; actives 2.3% (n = 330,000); further: nearly all actives have a fitted effect of over 55% in size
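Overnight (16 hr) co-exposure of 2,000 cells/well to 5-fluorouridine and compound at 37 °C preceded detection. Luciferase was quantified via ONE-Glo luminescence; loss of signal denotes inhibition.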
Hits are given with their value; . = inactive; ? = inconclusive; / = no result shown; [ ] = another dose, or the depositor's remark. Unless noted, the call rests on the fitted dose curve; in most records, active means well fitted curve in the direction sought with a large enough effect; inconclusive means small, poorly fitted or top-dose-only effect, or another doubt; inactive means no such curve, though single readings can be large; an effect the other way counts as inactive or inconclusive.

SMILES	p53 reactivation	RORg inh	Giardia kill	VP16 counter	BRCA1 expr up	ELG1 repair inh
Cc1ccccc1Cn1ccc(-c2ccc3c(c2)OCO3)n1	.	.	.	.	?	?
CC(C)c1cc(C(=O)NC2CCCCC2)no1	?	.	.	?	8.91µM	?
CCOC(=O)c1nc(Nc2cccc(C)c2)c2ccccc2n1	.	?	.	.	.	16µM
O=C(CCc1ccc(S(=O)(=O)NCCc2ccccc2)cc1)N1CCN(Cc2ccc3c(c2)OCO3)CC1	.	.	/	?	/	23.1µM
S=c1[nH]nc(COc2ccc(Cl)cc2Cl)n1-c1ccccc1	/	.[1.91 µM]	.	3.5µM	.	.
O=C(CN1C(=O)S/C(=C\c2ccc(-c3cc(C(=O)O)ccc3Cl)o2)C1=O)Nc1ccc2c(c1)OCO2	.	.	/	.	/	.
Cc1ccc(Cl)cc1NC(=O)c1cnn2c1NC(c1ccco1)CC2C(F)(F)F (configuration not stated)	.	.	.	.	.	18µM
O=C(NC1CC1)c1ccc(-c2nc3ccccc3s2)s1	.	7.9µM	-100	?	.	?
CCOC(=O)c1cccc(N2C(=O)Nc3ccccc3N2O)c1	.	.	.	.	.	.
Clc1ccc(Cc2nnc(-c3ccccc3Br)o2)cc1	.	.	.	.	14µM	?
COc1ccc(/C=N/Nc2nc(-c3cccc(S(=O)(=O)N4CCCC4)c3)cs2)cc1OC	.	.	.	.	.	?
CCOc1ccc(/C=C2\SC(=S)N(CC(=O)N(CCO)C(C)(C)C)C2=O)cc1	.	7.1µM	.	11µM	.	.
Cc1nn(CC(=O)Nc2cccnc2N2CCOCC2)c(=O)c2ccccc12	.	.	/	.	/	.
CN(C)c1ccc(CN(C(=O)/C=C/c2ccccc2Cl)C2CCS(=O)(=O)C2)cc1 (configuration not stated)	.	?	.	.	.	.
CCN(CC)S(=O)(=O)c1ccc(NCc2ccccc2)nc1	.	.	.	.	.	.
O=C(CSc1ccc(Br)cc1)NC1CCCCCC1	.	/	.	/	.	?
CC1(C)Cc2c(sc(NC(=O)c3ccccc3Cl)c2C(=O)O)CO1	.	?	.	.	.	.
CCN(CC(=O)NCc1cccs1)C(=O)/C=C/c1cccc(OC)c1OC	.	/	.	/	.	.
Cc1ccccc1-c1nc(NC2CC2)c2ccccc2n1	/	.	/	.	/	/
O=C(N/N=C\c1ccc([N+](=O)[O-])o1)c1cncc(Br)c1	.	?	?	?	.	16.4µM
O=C(NC1CCN(C(=S)Nc2ccccc2Cl)CC1)C1CCCCC1	.	.	.	.	.	?
FC(F)(F)c1nc2nc(Cl)c(Cl)nc2[nH]1	/	/	/	/	.	/
Cn1c(SCc2ccc(Br)cc2)nc2c(c1=O)SCC2	.	?	.	?	.	?
S=C1NCCc2ccc(Cl)cc2C1c1ccccc1Cl (configuration not stated)	.	5.01µM	.	3.55µM	.	.
Cc1cc(C)n(CC(=O)n2nc(C)cc2C)n1	.	0.32µM	.	.	.	.
SMILES	p53 reactivation	RORg inh	Giardia kill	VP16 counter	BRCA1 expr up	ELG1 repair inh
O=C(CSc1ccc2ccccc2c1)Nc1nc2ccccc2[nH]1	.	11µM	.	?	.	.
COn1c(-c2ccc(Cl)cc2)nc2ncccc21	.	.	.	.	7.1µM	?
OC(COc1ccc(OCc2ccccc2)cc1)CN1CCOCC1 (configuration not stated)	.	.	.	.	.	.
O=c1cc(N=Nc2ccc(Cl)cc2)[nH]c(=O)[nH]1	.	2.5µM	.	4µM	.	23µM
CCc1ccc(Nc2nnc(SC3CCOC3=O)s2)cc1 (configuration not stated)	.	.	.	?	.	?
O=C(CCC1CCCN(C(=O)c2ccncc2)C1)NCc1ccc(F)c(F)c1 (configuration not stated)	.	.	.	.	.	.
COc1ccc(CN2CCN(C3CCSCC3)CC2CCO)c(C)c1C (configuration not stated)	.	.	.	.	.	.
Cc1ccc(NC(=O)Nc2ccc3c(c2)nc(C)n3C)cc1	.	.	.	.	.	?
Cc1ccc(-n2ccc(=O)c(C(=O)Nc3ccc(S(=O)(=O)Nc4nccc(C)n4)cc3)n2)cc1	.	.	.	.	.	.
Cc1ccccc1NC(=S)N(CCN(C)C)C(C)c1ccccn1 (configuration not stated)	.	?	.	.	.	.
CCNc1nc(NCC)nc(N(C)N)n1	.	7.1µM	.	?	.	.
Cc1ccc(NC(=S)c2ccc3ccccc3n2)c(C)c1	?	2µM	.	7.94µM	.	?
O=C(CCNC(=O)c1ccccc1Cl)NNC(=O)c1ccccc1O	.	/	.	/	.	.
O=C(C1=C(c2ccccc2)C(=O)c2ccccc2C1=O)c1ccccc1	.	11µM	?	11µM	.	6.5µM
COCc1cc(=O)[nH]c(/N=C(\N)Nc2ccc(Oc3ccccc3)cc2)n1	.	?	.	.	.	.
NC(=S)n1[nH]c(-c2ccc([N+](=O)[O-])cc2)c(N=Nc2cccc(Cl)c2)c1=O	.	0.4µM	.	7.1µM	.	3.7µM
O=c1c(/C=N\NS(=O)(=O)c2ccccc2)coc2ccc(Cl)cc12	/	/	.	/	.	14.6µM
CC1CCCCC1Nc1ncnc2sccc12 (configuration not stated)	.	?	.	?	.	.
COC(=O)c1c(CSc2ccc(C)c(C)c2)noc1C(=O)NCc1ccc(OC)cc1	.	.	.	.	.	?
Cc1cccc(Cn2ccc(NC(=O)c3cccnc3)n2)c1	.	.	.	.	.	.
COc1ccc(Cc2noc(-c3ccc(C)cc3)n2)cc1	?	.[0.365 µM]	.	/	.	?
O=C(/C=C/c1ccc(Cl)c(Cl)c1)NC1=NCCS1	.	7.9µM	.	?	?	?
O=C1N/C(=N/c2ccccn2)SC1Cc1ccccc1 (configuration not stated)	.	0.89µM	.	2.5µM	.	?
